Test results as given in PubChem BioAssay (NCATS).
Several values for one entry are separate records, joined by “and”; a condition that tells them apart may be missing. Identical values can stand only once. Results filed as inconclusive are left out. Activity calls are given as the source filed them. Unless noted, calls come from the whole dose curve; as a rule, active = well fitted curve in the direction sought with a large enough effect; inconclusive = small, poorly fitted or top-dose-only effect, or another doubt; inactive = no such curve, though single readings can be large; an effect the other way counts as inactive or inconclusive.

How the values were obtained:
[1] = target: Peroxisome proliferator-activated receptor gamma (Homo sapiens) (UniProt P37231); assay: qHTS assay for small molecule agonists of peroxisome proliferator-activated receptor gamma signaling (AID 588536; active = well fitted curve in the direction sought with a large enough effect in the signal ratio, with a control signal flat, not every such curve was filed as active; the % refers to the signal ratio;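 note: 0% = DMSO basal wells and 100% = rosiglitazone at 2 µM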)
Outline: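 PPAR-gamma-UAS-bla HEK293 cells in medium with 1% charcoal/dextran-treated FBS were exposed to compounds for 16 h at 37 C. Beta-lactamase activity was read with CCF4 substrate (405 nm excitation, 460/530 nm emission).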

[2] = target: Peroxisome proliferator-activated receptor gamma (Homo sapiens) (UniProt P37231); assay: qHTS assay for small molecule antagonists of peroxisome proliferator-activated receptor gamma signaling (AID 588537; active = well fitted inhibition curve with a large enough effect in the signal ratio, with a control signal flat, not every such curve was filed as active; the % refers to the signal ratio;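 note: reporter cells co-stimulated with 50 nM rosiglitazone agonist during compound treatment; % of control where 0% means no effect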)
Outline: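 We seeded GeneBLAzer HEK293 reporter cells at 3000 per well, allowed 6-6.5 h attachment at 37 C, then co-treated with test compound titrations and 50 nM rosiglitazone overnight (16 h). Inhibition was quantified from 460/530 nm emission ratios.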

[3] = qHTS assay for small molecule agonists of retinoid X receptor alpha signaling (AID 588544; calls by dose curve;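 for activation: 0% = DMSO basal wells and 100% = reference agonist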); details: HEK293T RXRa-UAS-bla, beta-lactamase reporter, 18 h; 530 nm emission
[4] = target: Retinoic acid receptor RXR-alpha (Homo sapiens) (UniProt P19793); assay: as above
[5] = target: Thyroid hormone receptor beta (Homo sapiens) (UniProt P10828); assay: qHTS assay for small molecule agonists of thyroid hormone receptor beta signaling (AID 588545; calls by dose curve)
Outline: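 Agonist activity was read as beta-lactamase CCF4 fluorescence (405 ex, 460/530 em), scaled between DMSO (0%) and 10 nM T3 (100%), then Hill-fitted for EC50 and efficacy. HEK 293 TR-UAS-bla cells in 2% charcoal/dextran FBS medium were exposed 18 h at 37 C.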

[6] = qHTS assay for small molecule antagonists of retinoid X receptor alpha signaling (AID 588546; active = well fitted inhibition curve with a large enough effect in the signal ratio, with a control signal flat, not every such curve was filed as active; the % refers to the signal ratio;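 note: cells stimulated with 9-cis-retinoic acid as agonist; % is set by controls: 0 for no effect and ±100 for the full control effect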); details: HEK293T RXRa-UAS-bla, beta-lactamase ratio, antagonist mode; measured here: W530 green channel, cytotoxicity proxy
Outline: (§1)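 Beta-lactamase reporter inhibition, read as CCF4 fluorescence ratio (ex 405, em 460/530 nm) after 2 h at RT. HEK293T UAS-bla cells, 2500/well, were stimulated with 9-cis-RA at 500 or 100 nM final alongside test compound for 18 h at 37 C.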

[7] = target: Retinoic acid receptor RXR-alpha (Homo sapiens) (UniProt P19793); assay: as above; details: HEK293T RXRa-UAS-bla, beta-lactamase ratio, antagonist mode
Outline: as §1

[8] = target: Thyroid hormone receptor beta (Homo sapiens) (UniProt P10828); assay: qHTS assay for small molecule antagonists of thyroid hormone receptor beta signaling (AID 588547; active = well fitted inhibition curve with a large enough effect in the signal ratio, with a control signal flat, not every such curve was filed as active; the % refers to the signal ratio;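 note: cells stimulated with 0.4 nM T3 agonist during compound exposure; series mostly up to about 77 µM; % is set by controls: 0 for no effect and ±100 for the full control effect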); details: TR-UAS-bla HEK293, beta-lactamase ratio, antagonist mode, 18 h
Outline: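 TR-UAS-bla GripTite HEK293 cells in 2% charcoal/dextran FBS medium were preincubated 4 h at 37 C, given compound (0.59 nM to 92 uM) plus 0.4 nM T3 (final) for 18 h, then CCF4 for 2 h at RT; Hill fit gave IC50.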

[9] = qHTS assay for small molecule activators of the nuclear factor-kappa B (NF-kB) signaling pathway (AID 651749; active = well fitted activation curve with a large enough effect in the signal ratio; the % refers to the signal ratio; note: potency is the fitted concentration of half-maximal effect; for activation: series mostly up to about 77 µM; % of control where 0% means no effect); details: NF-kB-bla ME-180 cells, beta-lactamase FRET ratio, 16 h; activation: stronger effect = higher value
Outline: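 Screening used 2,000 ME-180 reporter cells per well exposed to pinned compound (23 nL) or DMSO; after 16 hr at 37C, beta-lactamase expression under NF-kB control was assessed through FRET.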

[10] = target: Peroxisome proliferator-activated receptor alpha (Homo sapiens) (UniProt Q07869); assay: qHTS assay for small molecule agonists of the peroxisome proliferator-activated receptor alpha (PPARalpha) signaling pathway (AID 651778); details: PathHunter PPARalpha complementation, chemiluminescence, 6 h; max response: stronger effect = higher value; note: % of control where 0% means no effect
Outline: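 Cells plated at 2,000/well and held overnight at 37 C, 5% CO2, then compound added by pin tool for 6 hr; after PathHunter detection reagent and 60 min at room temperature, chemiluminescence from enzyme complementation was read.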

[11] = qHTS assay for small molecule agonists of the antioxidant response element (ARE) signaling pathway measured by Nrf2-dependant transcriptional activity (AID 720636; active = well fitted curve in the direction sought with a large enough effect in the repeat runs; an effect the other way counts as inactive or inconclusive; note: % of control where 0% means no effect)
Outline: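 ARE-luc HepG2 cells carrying an Nrf2-responsive luciferase reporter were plated in medium with 1% dialyzed FBS, left 6 hr at 37 C to attach, then exposed to compound for 16 hr. Luciferase luminescence was read after ONE-Glo addition.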

[12] = qHTS assay for small molecule agonists of the antioxidant response element (ARE) signaling pathway measured by Nrf2-dependant transcriptional activity - cell viability counter screen (AID 720653; active = well fitted curve in the direction sought with a large enough effect in the repeat runs; an effect the other way counts as inactive or inconclusive; note: % is set by controls: 0 for no effect and ±100 for the full control effect); details: ARE-bla HepG2 viability, CellTiter-Glo ATP luminescence, 16 h; max response: stronger effect = lower value
Outline: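 ARE-bla HepG2 cells (2,000/well) rested 5 hrs at 37C/5% CO2, then exposed to compounds in DMSO for 16 hrs. Viability was read in the same wells as intracellular ATP by luminescence, 30 min at room temperature after reagent addition.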

[13] = qHTS assay for cell viability of HEK293 cells (AID 743288); details: ATP luminescence (CellTiter-Glo), 18 h; max response: stronger effect = lower value; note: nearly all actives have a fitted effect of over 50% in size; note: potency is the fitted concentration of half-maximal effect
Outline: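 Environmental chemicals tested in qHTS format against parental HEK293 cells; 18 h treatment, 37 C; read-out ATP luminescence (CellTiter-Glo), 30 min RT development.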

[14] = target: Nuclear receptor subfamily 1 group I member 2 (Rattus norvegicus) (UniProt Q9R1A7); assay: qHTS assay for small molecule activators of the rat pregnane X receptor (rPXR) signaling pathway (AID 651751; call rule not given here; note: 0% is about no effect); details: rPXR reporter cells, luciferase (One-Glo), 24 h
[15] = qHTS assay for small molecule activators of the human pregnane X receptor (PXR) signaling pathway (AID 720659; call rule not given here; note: 0% is about no effect)
[16] = qHTS assay for small molecule activators of the p53 signaling pathway (AID 651743; active = well fitted activation curve with a large enough effect in the signal ratio, not every such curve was filed as active; the % refers to the signal ratio; note: series mostly up to about 92 µM; % of control where 0% means no effect); details: HCT-116 p53RE-bla, beta-lactamase FRET ratio, 16 h; activation: stronger effect = higher value
Outline: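 Cell-based beta-lactamase reporter (p53 response elements, HCT-116 background). After a 5-hour preincubation, cells received compound for 16 hours at 37 C; substrate development ran 2 hours at room temperature.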

[17] = qHTS assay for environmental chemicals that activate the Aryl hydrocarbon Receptor (AhR) signaling pathway (AID 651777); details: 1A2-DRE human hepatoma cells, luciferase, 24 h; activation: stronger effect = higher value; note: nearly all actives have a fitted effect of over 15% in size; note: potency is the fitted concentration of half-maximal effect; for activation: % of control where 0% means no effect
Outline: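 Human hepatoma 1A2-DRE cells, stably carrying a dioxin response element and CYP1A2 promoter driving luciferase, were exposed to compounds for 24 hr at 37 C and 5% CO2. Luciferase signal was then read after 30 min One-Glo at room temperature.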

[18] = qHTS assay for cell viability of the p53RE-bla HCT-116 cell line (AID 743292); note: % is set by controls: 0 for no effect and ±100 for the full control effect; nearly all actives have a fitted effect of over 55% in size
Outline: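 CellSensor p53RE-bla HCT-116 cells, 4,000/well, preincubated 5 h at 37 C, then exposed to compounds in DMSO for 16 h at 37 C. Viability read as CellTiter-Glo luminescence (intracellular ATP) after 30 min at room temperature.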

[19] = target: Vitamin D3 receptor (Homo sapiens) (UniProt P11473); assay: qHTS assay for small molecule agonists of vitamin D receptor signaling (AID 588543; calls by dose curve;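 note: 0% = DMSO basal and 100% = reference agonist control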)
Outline: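 β-lactamase reporter, VDR-UAS-bla HEK293T, agonist mode. Cells plated 5 h at 37 °C, compound titration 16 h at 37 °C, CCF4 dye 2 h RT, ratio 460/530 nm. Hill fit → EC50, efficacy vs 50 nM 1α,25-(OH)2D3.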

[20] = target: Estrogen receptor (Homo sapiens) (UniProt P03372); assay: qHTS assay for small molecule antagonists of estrogen receptor alpha signaling (AID 588513; active = well fitted curve in the direction sought with a large enough effect in the signal ratio, with a control signal flat, not every such curve was filed as active; the % refers to the signal ratio; note: % is set by controls: 0 for no effect and ±100 for the full control effect)
Outline: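 Beta-lactamase reporter, antagonist mode, HEK 293 GripTite cells; 0.5nM E2 stimulus, 18 h, 37 C; CCF4 dye 2 h RT; fluorescence. IC50 and efficacy from Hill fits, normalized to E2 and DMSO.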

Sequence of Vitamin D3 receptor (Homo sapiens) (P11473 whole entry, looked up): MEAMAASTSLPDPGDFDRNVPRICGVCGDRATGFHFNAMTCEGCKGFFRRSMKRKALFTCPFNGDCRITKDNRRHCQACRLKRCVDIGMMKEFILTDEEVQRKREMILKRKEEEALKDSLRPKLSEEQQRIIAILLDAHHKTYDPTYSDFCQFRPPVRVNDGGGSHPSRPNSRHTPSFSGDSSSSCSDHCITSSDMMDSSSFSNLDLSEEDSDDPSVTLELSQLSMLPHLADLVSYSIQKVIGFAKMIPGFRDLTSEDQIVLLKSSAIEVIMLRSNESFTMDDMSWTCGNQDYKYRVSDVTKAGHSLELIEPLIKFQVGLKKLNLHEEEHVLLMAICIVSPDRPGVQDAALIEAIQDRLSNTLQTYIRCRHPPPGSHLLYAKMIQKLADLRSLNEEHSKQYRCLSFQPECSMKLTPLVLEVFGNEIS
Sequence of Nuclear receptor subfamily 1 group I member 2 (Rattus norvegicus) (Q9R1A7 whole entry, looked up): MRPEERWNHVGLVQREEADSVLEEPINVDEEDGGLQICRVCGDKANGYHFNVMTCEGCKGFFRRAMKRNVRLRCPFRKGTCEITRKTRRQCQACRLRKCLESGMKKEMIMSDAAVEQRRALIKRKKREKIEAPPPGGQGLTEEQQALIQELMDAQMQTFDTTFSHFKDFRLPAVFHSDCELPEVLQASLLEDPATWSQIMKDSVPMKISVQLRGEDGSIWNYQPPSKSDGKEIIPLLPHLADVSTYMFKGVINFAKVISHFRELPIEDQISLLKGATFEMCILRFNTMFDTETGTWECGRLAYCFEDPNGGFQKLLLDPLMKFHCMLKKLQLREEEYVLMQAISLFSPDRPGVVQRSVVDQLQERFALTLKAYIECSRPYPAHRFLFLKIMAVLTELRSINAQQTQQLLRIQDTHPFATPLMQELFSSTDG
Sequence of Estrogen receptor (Homo sapiens) (P03372 whole entry, looked up): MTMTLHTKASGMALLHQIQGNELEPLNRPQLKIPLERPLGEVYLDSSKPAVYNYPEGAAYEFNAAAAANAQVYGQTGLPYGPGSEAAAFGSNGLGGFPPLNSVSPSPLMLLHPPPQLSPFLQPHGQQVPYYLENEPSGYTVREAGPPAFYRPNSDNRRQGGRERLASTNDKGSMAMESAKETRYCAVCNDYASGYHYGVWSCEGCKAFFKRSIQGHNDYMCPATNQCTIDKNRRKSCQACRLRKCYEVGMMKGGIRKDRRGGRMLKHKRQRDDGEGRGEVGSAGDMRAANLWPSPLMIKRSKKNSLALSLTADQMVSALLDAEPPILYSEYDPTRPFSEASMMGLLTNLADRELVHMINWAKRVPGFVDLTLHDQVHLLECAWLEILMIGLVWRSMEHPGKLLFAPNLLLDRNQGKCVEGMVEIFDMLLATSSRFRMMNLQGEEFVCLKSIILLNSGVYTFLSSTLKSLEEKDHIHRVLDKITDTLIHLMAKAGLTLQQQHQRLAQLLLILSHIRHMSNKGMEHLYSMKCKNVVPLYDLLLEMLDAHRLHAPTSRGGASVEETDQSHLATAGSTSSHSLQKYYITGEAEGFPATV
Sequence of Thyroid hormone receptor beta (Homo sapiens) (P10828 whole entry, looked up): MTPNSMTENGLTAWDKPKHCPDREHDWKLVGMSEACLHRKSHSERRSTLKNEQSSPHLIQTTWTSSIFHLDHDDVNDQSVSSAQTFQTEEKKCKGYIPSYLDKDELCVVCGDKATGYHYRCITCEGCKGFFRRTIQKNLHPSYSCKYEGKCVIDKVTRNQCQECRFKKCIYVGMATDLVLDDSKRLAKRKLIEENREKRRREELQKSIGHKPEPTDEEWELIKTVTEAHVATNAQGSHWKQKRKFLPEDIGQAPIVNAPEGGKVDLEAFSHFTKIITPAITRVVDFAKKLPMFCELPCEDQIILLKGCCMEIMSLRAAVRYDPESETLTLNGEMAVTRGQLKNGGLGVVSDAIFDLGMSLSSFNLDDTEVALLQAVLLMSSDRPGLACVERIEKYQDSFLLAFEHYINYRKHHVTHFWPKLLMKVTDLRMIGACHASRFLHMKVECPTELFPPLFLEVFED
Sequence of Retinoic acid receptor RXR-alpha (Homo sapiens) (P19793 whole entry, looked up): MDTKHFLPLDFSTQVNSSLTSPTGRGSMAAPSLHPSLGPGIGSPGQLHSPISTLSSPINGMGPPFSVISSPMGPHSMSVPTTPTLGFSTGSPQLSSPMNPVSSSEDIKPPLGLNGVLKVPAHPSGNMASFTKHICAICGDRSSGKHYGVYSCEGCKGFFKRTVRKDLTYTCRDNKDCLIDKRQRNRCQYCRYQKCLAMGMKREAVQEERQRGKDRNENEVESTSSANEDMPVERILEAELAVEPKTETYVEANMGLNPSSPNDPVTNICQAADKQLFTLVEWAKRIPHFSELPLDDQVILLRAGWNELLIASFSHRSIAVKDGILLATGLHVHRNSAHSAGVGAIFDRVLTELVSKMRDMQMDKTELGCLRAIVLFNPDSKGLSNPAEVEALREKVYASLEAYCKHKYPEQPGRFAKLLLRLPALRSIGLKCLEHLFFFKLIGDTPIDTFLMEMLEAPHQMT
Sequence of Peroxisome proliferator-activated receptor alpha (Homo sapiens) (Q07869 whole entry, looked up): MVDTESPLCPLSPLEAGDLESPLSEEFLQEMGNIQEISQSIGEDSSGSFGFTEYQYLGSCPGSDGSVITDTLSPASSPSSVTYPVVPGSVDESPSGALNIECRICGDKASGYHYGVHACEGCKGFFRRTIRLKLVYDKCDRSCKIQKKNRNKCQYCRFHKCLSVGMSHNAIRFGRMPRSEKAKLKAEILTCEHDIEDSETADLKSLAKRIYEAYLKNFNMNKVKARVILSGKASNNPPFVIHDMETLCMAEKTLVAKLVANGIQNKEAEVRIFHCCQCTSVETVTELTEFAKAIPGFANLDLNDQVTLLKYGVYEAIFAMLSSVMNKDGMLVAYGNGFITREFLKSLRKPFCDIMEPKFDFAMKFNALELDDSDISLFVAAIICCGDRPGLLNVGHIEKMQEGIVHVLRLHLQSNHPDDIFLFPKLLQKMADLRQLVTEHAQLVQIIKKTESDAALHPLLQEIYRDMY
Sequence of Peroxisome proliferator-activated receptor gamma (Homo sapiens) (P37231 whole entry, looked up): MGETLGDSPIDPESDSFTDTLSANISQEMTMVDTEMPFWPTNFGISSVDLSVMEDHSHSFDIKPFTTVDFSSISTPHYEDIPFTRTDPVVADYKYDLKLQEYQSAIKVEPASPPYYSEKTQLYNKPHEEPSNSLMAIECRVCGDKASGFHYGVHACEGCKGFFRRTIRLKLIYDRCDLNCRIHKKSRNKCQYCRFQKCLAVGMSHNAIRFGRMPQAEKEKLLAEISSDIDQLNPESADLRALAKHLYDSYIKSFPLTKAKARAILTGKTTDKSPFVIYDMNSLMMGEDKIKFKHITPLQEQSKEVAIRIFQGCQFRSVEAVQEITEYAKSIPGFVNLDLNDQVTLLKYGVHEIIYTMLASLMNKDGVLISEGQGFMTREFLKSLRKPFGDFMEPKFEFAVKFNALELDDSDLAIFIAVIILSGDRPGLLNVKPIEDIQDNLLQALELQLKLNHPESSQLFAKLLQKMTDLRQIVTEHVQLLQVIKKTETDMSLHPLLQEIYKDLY

CCO[Si](CCC#N)(OCC)OCC
inactive: outcome [1] | Potency [2] | Potency [4] | Potency [5] | max response [7] -7.94% | activity change % (negative = inhibition) [8] 18.5% | activation [9] 0.629% | max response [10] -0.819% | Potency [11] | max response [12] -7.54% | max response [13] -14.2% | max response [14] -1.9% | outcome [15]
-7.96%: max response [3]
-13.6%: max response [6]

CN=C(N)NCC1CCOC1 (stereo unspecified)
inactive: outcome [1] | Potency [2] | Potency [4] | Potency [5] | max response [7] 8.29% | activity change % (negative = inhibition) [8] -7.34% | activation [16] 20.9% and -3.95% | activation [9] -4.18% | activation [17] 14.3% and -0.391% | max response [10] -3.68% and 0.552% | Potency [11] | max response [12] -1.14% | max response [13] -9.41% | Potency [18] | max response [14] -8.95% and -6.71% | outcome [15]
-7.78%: max response [3]
-4.8%: max response [6]

CCCCCCCC/C=C\CCCCCCCCCCCCC
inactive: outcome [1] | Potency [2] | Potency [4] | Potency [5] | max response [7] 1.65% | activation [16] -1.77% | activation [9] -1.6% | activation [17] -0.312% | max response [10] -1.02% | Potency [11] | max response [12] 1.5% | max response [13] -4.21% | Potency [18] | max response [14] -1.72% | outcome [15]
-11.4%: max response [6]
4.69%: max response [3]

C[C@]12CCC(=O)C=C1CC[C@@H]1[C@@H]2[C@@H](O)C[C@]2(C=O)[C@@H](C(=O)CO)CC[C@@H]12
inactive: outcome [1] | Potency [2] | outcome [19] | Potency [4] | max response [7] 1.07% | activity change % (negative = inhibition) [8] 7.91% | activation [16] -0.611% | activation [9] -3.08% | activation [17] -0.37% | max response [10] 0.506% | max response [12] -8.31% | max response [13] -8.63% | Potency [18] | max response [14] -0.971% | outcome [15]
19.7%: max response [3]
-18.8%: max response [6]

Cc1ccc(N=Nc2c(O)ccc3ccccc23)c([N+](=O)[O-])c1
inactive: outcome [19] | Potency [4] | max response [7] -0.783% | activity change % (negative = inhibition) [8] -2.29% | activation [16] -4.13% | activation [9] -0.237% | max response [10] 0.597% | max response [12] -11.8% | max response [13] -2.16% | Potency [18] | max response [14] 5.08%
active: Potency [17] 17.8 µM
-14.3%: max response [3]
-4.75%: max response [6]

C=CC(=O)NC(C)(C)CS(=O)(=O)O
inactive: Potency [20] | outcome [1] | Potency [2] | outcome [19] | Potency [4] | max response [7] -8.43% and -30.3% | activity change % (negative = inhibition) [8] 13.1% and 23.4% | activation [16] 2.63% and -4% | activation [9] -1.64% and -0.911% | activation [17] 1.15% and -0.952% | max response [10] 2.58% and -1.53% | Potency [11] | max response [12] -6.76% and -9.12% | max response [13] -20.6% and -8.34% | Potency [18] | max response [14] -5.7% and -3.87% | outcome [15]
-14.1% and -12.4%: max response [3]
6.06% and 6.67%: max response [6]

CC1(C)[C@@H]([C@@H](Br)C(Br)(Br)Br)[C@H]1C(=O)O[C@H](C#N)c1cccc(Oc2ccccc2)c1
active: Potency [13] 50.1 µM
inactive: outcome [19] | activity change % (negative = inhibition) [8] -17.9% | activation [16] 11.9% | activation [17] 0.917% | max response [10] -5.06% | Potency [11] | max response [12] -14.5% | Potency [18]

O=S(c1ccc(Cl)cc1)c1cc(Cl)c(Cl)cc1Cl (stereo unspecified)
active: Potency [9] 7.94 µM
inactive: outcome [19] | Potency [5] | activity change % (negative = inhibition) [8] -2.9% | activation [16] 3.87% | activation [17] 0.902% | max response [10] -1.31% | Potency [11] | max response [12] -25.7% | max response [13] -14.5% | Potency [18]

Cc1ccc(Cl)cc1Cl
-6.55%: max response [6]
inactive: Potency [20] | outcome [19] | Potency [5] | max response [7] -30.4% | activity change % (negative = inhibition) [8] -1.13% | activation [16] 1.63% | activation [9] -1.58% | activation [17] 1.78% | max response [10] -0.243% | Potency [11] | max response [12] 7.57% | max response [13] -8.46% | Potency [18] | max response [14] 1.69% | outcome [15]

O=C(O)C(c1ccc(Cl)cc1)c1ccc(Cl)cc1
inactive: Potency [20] | outcome [19] | Potency [5] | max response [7] 12.2% | activity change % (negative = inhibition) [8] -8.17% | activation [9] 0.121% | activation [17] -0.789% | max response [10] 3.51% | Potency [11] | max response [12] -12.1% | max response [13] 0.137% | Potency [18] | max response [14] -4.74% | outcome [15]
-10.2%: max response [6]
